Laboratory results taken from PubChem BioAssay AID652136 (The Scripps Research Institute Molecular Screening Center, 2013).
The campaign covered roughly 2,400 compounds. About 1,900 (79%) were called active. The set was probably picked from earlier hits. Only a sample is shown. Values without a mark were called inactive.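 Rule for the calls: active = inhibition above the mean of all tested compounds plus 3 SD (cut at about 3% in these data); inactive = the rest.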

Experiment: SF-1 AF-2 mutant transactivation artefacts – cell-based, luminescence, counter-screen for DAX1 inhibitor project (AID 652136);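 note: 0% = DAX-1 transfected cells with DMSO and 100% = cells without DAX-1 with DMSO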
Conditions: HEK293 StAR-luciferase, SF-1 AF2 mutant, at 6.8 µM, hits give high values

SMILES | inhibition
CC(=O)Nc1cccc(-c2csc(Nc3cccc(C)n3)n2)c1 | 8.58% (active)
CCOc1ccc(-c2nnc(-c3ccco3)o2)cc1 | 3.8% (active)
CCC(=O)Nc1ccc(-c2ccc(N3CCCCC3)nn2)cc1 | 2.89% (active)
COc1ccc(-c2csc(Nc3ccccn3)n2)cc1 | 5.68% (active)
COC(=O)Nc1nc2ccc(C(=O)C3CC3)cc2[nH]1 | -5.19%
O=C(c1cnn(-c2ccc(Cl)cc2)c1)c1ccccc1O | 7.41% (active)
Cc1cc(C)c(C)c(S(=O)(=O)N2CCN(C(=O)c3ccc4c(=O)n5c(nc4c3)CCC5)CC2)c1C | -0.34%
COc1ccc(-c2cn3ccsc3n2)cc1 | 6.15% (active)
O=c1oc(/C=C/c2ccccc2)nc2ccccc12 | 7.24% (active)
COc1ccc(CCNC(=O)COC(=O)Cc2ccccc2F)cc1 | -0.5%
O=C(Nc1ncccc1O)c1ccc(C(=O)c2ccccc2)cc1 | 35.8% (active)
Fc1ccc2cnc(-c3ccccc3)cc2c1 | 5.1% (active)
O=C(NCC1(N2CCCCC2)CCCCC1)c1ccc(NS(=O)(=O)c2ccc(F)cc2)cc1 | 6.24% (active)
O=C(NCCOc1ccccc1)c1ccccc1F | 6.6% (active)
Cc1nc(NC(=O)c2ccc3c(c2)OCCO3)ccc1Br | 7.07% (active)
O=C(c1cnn2ccccc12)N1CCc2ccccc21 | 6.23% (active)
NC(=O)CSc1nnc(NC(=O)c2ccc3ccccc3c2)s1 | 7.69% (active)
Cc1ccc(-c2nc3ccc(Br)cn3c2Cc2ccccc2C(F)(F)F)cc1 | 3.81% (active)
Cc1cc(N)n2nc(-c3ccc(C(C)(C)C)cc3)cc2n1 | 8.64% (active)
Nc1c(C(=O)Nc2ccc3c(c2)OCCO3)nnn1Cc1ccccc1 | 7.14% (active)
c1ccc2[nH]c(-c3nc4ccccc4[nH]3)nc2c1 | 8.74% (active)
Cc1ccccc1OCC(=O)Nc1ccc2c(c1)ncn2C | 5.06% (active)
CC(C)c1ccc(C=NNc2ccc([N+](=O)[O-])cn2)cc1 | 7.98% (active)
COc1cc(C2c3cc4c(cc3C(O)C3COC(=O)C23)OCO4)cc(OC)c1OC (stereo not drawn) | -5.65%
CCSc1nnc(NC(=O)c2ccc(C)cc2)s1 | 6.21% (active)
O=C(NCCc1c[nH]c2ccccc12)c1cc2ccccc2oc1=O | 7.29% (active)

SMILES | inhibition
Cc1ccccc1Nc1nc(N)nc(CSc2ccccc2)n1 | 9.51% (active)
O=C(Nc1ncccc1O)c1ccc(S(=O)(=O)N2CCCC2)cc1 | 5.53% (active)
Cc1ccc(S(=O)Cc2ccc(C(=O)N3CCN(C4CCCCC4)CC3)o2)cc1 (stereo not drawn) | 2.33%
Cc1ccnc(NC(=O)CNC(=O)c2ccccc2)c1 | 2.35%
CC(C)c1ccc(Nc2ncccc2C#N)cc1 | 5.42% (active)
CCOC(=O)c1c(S(=O)(=O)Nc2ccc(CN3CCC(C)CC3)cc2)c(C)n(C)c1C | 1.43%
O=C(O)c1cccc(N=NN2CCCCCC2)c1 | 8.65% (active)
Cc1nc2cc(NC(=O)Nc3cccc(F)c3)ccc2n1C | 8.9% (active)
COc1ccccc1Cc1c(-c2ccc(F)cc2)nc2ccc(C)cn12 | 3.36% (active)
C(=N\Nc1ccc2ccccc2n1)/c1ccc2c(c1)OCO2 | 2.84%
CSCCC(NC(=O)c1ccco1)C(=O)Nc1cc(C)ccn1 (stereo not drawn) | 7.83% (active)
COC(=O)c1sc(NC(=O)c2ccc(OC)cc2OC)nc1C | 3.15% (active)
CCOc1ccc(S(=O)(=O)Nc2cccc(C(=O)NCC3(N4CCCCC4)CCCCC3)c2)cc1 | 5.11% (active)
O=C(Nc1ccc(NC(=O)c2cccs2)cn1)c1ccco1 | 6.87% (active)
Cc1ccc(-n2cc3ccc([N+](=O)[O-])cc3n2)cc1 | 6.18% (active)
CCCc1cc(C(=O)Nc2ccc(C(=O)OC)cc2)cs1 | 3.67% (active)
CN1CCN(c2ccc(NC(=O)c3ccc4c(c3)OCCO4)cc2Cl)CC1 | 4.72% (active)
CC1CCCN(c2ccc(C(=O)NCCc3ccccc3)cn2)C1 (stereo not drawn) | 3.59% (active)
O=[N+]([O-])c1ccc2oc(-c3cccc(O)c3)nc2c1 | 8.65% (active)
Brc1ccc2nc(N3CCCC3)sc2c1 | 4.08% (active)
CCc1ccc2oc(-c3ccc(N)cc3)nc2c1 | 4.11% (active)
CCCNC(=O)C1CC(=O)N(c2ccc(OCc3ccccc3)cc2)C1 (stereo not drawn) | 4.36% (active)
O=C(CCc1ccccc1)Nc1ncc([N+](=O)[O-])s1 | 1.92%
O=C(NCCc1ccc(F)cc1)c1ccc2nccnc2c1 | 8.87% (active)
Cc1cc(OCc2cc(C(=O)NCc3cc(C(C)C)no3)no2)cc(C)c1Cl | 3.41% (active)
O=C(Nc1ncccc1O)c1ccc(S(=O)(=O)N2CCCCCC2)cc1 | 2.43%

SMILES | inhibition
CN1OC[C@@H]2CN[C@H](c3ccc(-c4ccccc4)cc3)C[C@@H]21 | 5.72% (active)
O=C(Nc1ccccc1)c1ccc2c(c1)OCCCO2 | 7.83% (active)
O=C(NC(=S)Nc1ccc(Cl)cc1Cl)C1CC1 | 3.76% (active)
OC(c1ccccc1)c1nc(-c2cnc3ccccc3c2)cs1 (stereo not drawn) | 6.87% (active)
CCc1ccc(NC2Nc3cc(C)nn3S2)cc1 (stereo not drawn) | 5.97% (active)
O=C1C(C=NCC2CCCO2)=C(O)c2ccccc21 (stereo not drawn) | 4.34% (active)
Nc1ccc2nn(-c3ccc(Cl)cc3)nc2c1 | 10.2% (active)
CC(C)(O)C#Cc1ccc(CNC[C@H]2O[C@@H](n3cnc4c(=O)[nH]c(N)nc43)[C@H](O)[C@@H]2O)s1 | -0.84%
O=C(Nc1ccc2ccccc2c1[N+](=O)[O-])c1ccccc1 | 6.14% (active)
COc1cccc(/C=C/C(=O)Nc2ccc3c(c2)OCCO3)c1 | 3.61% (active)
c1ccc(Cc2c(-c3ccco3)nc3c4ccccc4ccn23)cc1 | 8.27% (active)
CNCC(O)c1ccc(O)c(O)c1 (stereo not drawn) | -2.85%
Cc1cccc(NC(=O)/C=C/c2ccc3c(c2)OCO3)n1 | 6.21% (active)
Cc1csc(SCC(=O)Nc2sccc2C#N)n1 | 10.8% (active)
Cc1ccc(N/C=C/C(=O)c2ccccc2)cc1C | 4.16% (active)
Cc1ccc(-c2nc3ccccc3[nH]2)cc1N | 8.86% (active)
O=C(Nc1ccn(Cc2ccccc2)n1)c1n[nH]c([N+](=O)[O-])c1Cl | 3.58% (active)
CC(C)c1ccc(Nc2nnc(SCC(=O)c3nnc(-c4ccccc4)o3)s2)cc1 | 5.91% (active)
COc1ccc(C(=O)NCC[N+](C)(C)C)cc1 | 1.97%
Cc1ccc(C(=O)NNC(=O)c2ccc3c(c2)OCCO3)cc1 | 2.35%
Cc1nn(-c2ccc([N+](=O)[O-])cc2)c(N)c1-c1ccccc1 | 6.97% (active)
O=C(Nc1ccccc1)Nc1nc2ccccc2s1 | 10.3% (active)
CC[C@]1(O)C[C@@H]2CN(CCc3c([nH]c4ccccc34)[C@@](C(=O)OC)(c3cc4c(cc3OC)N(C)[C@H]3[C@@](O)(C(=O)OC)[C@H](OC(C)=O)[C@]5(CC)C=CCN6CC[C@]43[C@@H]65)C2)C1 | -6.49%
COc1ccc(-c2csc(-c3cccs3)n2)cc1OC | 5.61% (active)
CC1CCN(CCCNC(=O)CN2C(=O)CSc3ccc(S(=O)(=O)N4CCCCC4)cc32)CC1 | 1.65%
COc1ccc(-c2cn3ccc(C)cc3n2)cc1 | 3.87% (active)

SMILES | inhibition
CC[C@]1(O)CC2CN(CCc3c([nH]c4ccccc34)[C@@](C(=O)OC)(c3cc4c(cc3OC)N(C=O)[C@H]3[C@@](O)(C(=O)OC)[C@H](OC(C)=O)[C@]5(CC)C=CCN6CC[C@]43[C@@H]65)C2)C1 (stereo partly drawn) | -7.3%
CC(C)(C)c1csc(NC2=NS(=O)(=O)c3ccccc32)n1 | 7.77% (active)
CCCOc1ccc(C(=O)NCCc2ccccc2)cc1 | 4.75% (active)
COc1ccc2nc(-c3ccccn3)ccc2c1 | 5.03% (active)
COc1ccccc1CCC(=O)OCC(=O)N1CCN(S(=O)(=O)c2ccc(C)cc2C)CC1 | 1.55%
O=c1c2c(nc3cc(-c4cccc(Cl)c4)[nH]n13)CCCC2 | 5.64% (active)
CC(C)Cc1cc(C(=O)NCCc2ccccc2)no1 | 4.55% (active)
CCc1ccc(NC(=O)N2CCc3ccccc3C2)cc1 | 2.82%
O=C(Nc1ccc(Cl)c(Cl)c1)c1ccccc1NC(=O)C1CC=CCC1C(=O)O (stereo not drawn) | 4.5% (active)
CC(Oc1ccccc1[N+](=O)[O-])C(=O)N/N=C/c1ccoc1 (stereo not drawn) | -0.59%
COc1ccc(Nc2ncc(F)c(N3CCOCC3)n2)cc1 | 7.01% (active)
O=C(c1cc(-c2cccs2)on1)N1CCCCC1 | 4.85% (active)
COc1ccccc1-c1cc(C(=O)N2CCCCC2)no1 | 7.48% (active)
COc1cc(/C=N/O)ccc1OCc1ccc([N+](=O)[O-])cc1 | 6.8% (active)
COc1ccc(/C=C/C(=O)Nc2ccc(C34CC5CC(CC(O)(C5)C3)C4)cc2)cc1OC | -4.01%
O=C(CSc1cccc[n+]1[O-])c1ccc(-c2ccccc2)cc1 | 1.01%
O=c1c2c(nc3n1CCCCC3)sc1c(O)cccc12 | 7.48% (active)
Cc1sc(NC(=O)c2ccc3ncsc3c2)c(C(N)=O)c1C | 5.5% (active)
COc1ccc(CCOC2OC(CO)C(OC(=O)/C=C/c3ccc(O)c(OC)c3)C(O[C@H]3O[C@@H](C)[C@H](O)[C@@H](O)[C@H]3O)C2O)cc1O (stereo partly drawn) | 1.22%
CCN(c1ccccc1)S(=O)(=O)c1ccc(OCC(=O)N2CCCC2)cc1 | 1.13%
CCOc1cccc(/C=C/c2ccc3ccccc3n2)c1OC(C)=O | 2.8%
CN1CCN(C(=O)c2ccc(-c3ccc(Br)cc3)o2)CC1 | 4.28% (active)
O=C(O)c1ccc(N/N=C/c2cn(-c3ccccc3)nc2-c2cccs2)cc1 | 6.77% (active)
CC1CCN(C(=O)COC(=O)c2cc(=O)[nH]c3ccccc23)CC1 | 5.98% (active)
O=C(NC(=S)NC1CCCCC1)c1ccc(Cl)cc1 | 4.24% (active)
